Pf Dd2 growth – qHTS Primary assay for Inhibitors of Plasmodium falciparum Dd2 growth in vitro; P. falciparum Dd2 growth, SYBR Green, 72 h; Potency, µM (titrated, usually from 28.9 µM), for inactives: at the highest dose activity, negative = inhibition, hits mostly inhibitors; actives 4.3% (n = 120,000); AID 1347417, 2020; active = well fitted inhibition curve with a large enough effect;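 also: plate controls were DMSO vehicle for no effect and reference drug for full effect; nearly all actives have a fitted effect of over 65% in size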
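Readout: SYBR Green fluorescence, 485 nm excitation, 535 nm emission, after ~16 h lysis at 37C. Before that, Dd2-infected red cells (2.5% hematocrit) grew 72 h with compound, 29 uM top final concentration.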
Numbers without * were called inactive; [ ] = dose if it differs, or a comment. This excerpt belongs to a sample that is enriched for hits. Potency is read from the fitted curve at half-maximal effect.

For CNC(=O)[C@@H]1C[C@@H](n2cc(CNC(=O)Nc3cc(F)ccc3F)nn2)CN1 the results were Pf Dd2 growth -3%.
For O=C(Nc1cccc(Cl)c1Cl)c1ccc2c(c1)N(Cc1cccc(Cl)c1)C(=O)c1ccccc1S2(=O)=O the results were Pf Dd2 growth 5.6µM*.
For O=C(c1csc(-c2cccs2)n1)N1CCC2(CCCO2)CC1 the results were Pf Dd2 growth -13%.
`O=[S+]1([O-])NCC2(CCCN(Cc3ccc(F)cc3)C2)Nc2ccccc21` (stereo not drawn) gave Pf Dd2 growth inactive.
`CCN(CC)CCOC(=O)c1ccc(NC(=O)c2cc3c(=O)n(CC)c4ccccc4c3s2)cc1` gave Pf Dd2 growth 0.79µM*.
COC(=O)[C@@H](Cc1cccnc1)NC(=O)[C@H]1CN(C(=O)Nc2ccccc2)CCN1C(C)=O was read as Pf Dd2 growth -4%.
COc1ccccc1NC(=O)Cn1cnc2c(nc3n2CCCCC3)c1=O was read as Pf Dd2 growth 29%.
O=C(c1ccc2ncccc2c1)N1CCC2(CC1)Nc1ccccc1NC2=O was read as Pf Dd2 growth 8%.
`O=C(c1ccc(C(F)(F)F)cc1)N1CCOC[C@H](Oc2cccnc2)C1` gave Pf Dd2 growth -18%[44.1 µM].
Screening COC1CCCN(C(=O)c2cnc(Cc3c(Cl)cccc3Cl)[nH]c2=O)C1 (stereo not drawn) returned Pf Dd2 growth -5%.
`CCc1cc(C(=O)N2CC[C@@H]3[C@@H](CCC(=O)N3CCc3cnc[nH]3)C2)n[nH]1` gave Pf Dd2 growth -10%.
`CCc1noc(-c2cn(C3CCN(C(=O)c4cc(Cl)ccc4OC)CC3)nn2)n1` gave Pf Dd2 growth -28%.
CCOc1ccc(-c2nc(SCC(=O)Nc3ccc4c(c3)OCCO4)c(-c3ccc(F)cc3)[nH]2)cc1 was read as Pf Dd2 growth -19%.
Screening COc1cccc(N2C(=O)NC(=NC3CCCCC3)C23CCN(C(=O)c2ccccc2)C3)c1 (stereo not drawn) returned Pf Dd2 growth -28%.
Screening Cc1cccc(CC(=O)N2CCCC(CN3CCCC3)CC2)c1 (stereo not drawn) returned Pf Dd2 growth -27%.
`CN1C(=O)CCCCC1C(=O)NCC1CCCCC1` (stereo not drawn) gave Pf Dd2 growth 12%.
`CCN(CC)C1CCOC2(CCN(C(=O)C(C)C)CC2)C1` (stereo not drawn) gave Pf Dd2 growth -2%.
`CCC(=O)N1CCc2cc(Br)cc(S(=O)(=O)N3CCC(C(=O)N(CC)CC)CC3)c21` gave Pf Dd2 growth 10µM*.
Screening CCNC(=O)Nc1ccc(OCC(=O)NC2CCCC2)nc1 returned Pf Dd2 growth 31%.
O=C(Nc1ccc(Cl)cc1Cl)c1cccn2nccc12 was read as Pf Dd2 growth -3%[44.1 µM].
For CC(=O)N1CCC(N2C[C@@H](CO)[C@H](NC(=O)c3ccccc3)C2)CC1 the results were Pf Dd2 growth 26%.
COCCNc1ncc(-c2cccc(F)c2)c2c1OCC2 was read as Pf Dd2 growth -2%[44.1 µM].
`COc1ccc(N2C(=O)CSC23C(=O)N(Cc2ccccc2F)c2ccccc23)cc1Cl` (stereo not drawn) gave Pf Dd2 growth inactive.
Screening CCCCCC(=O)N1CC[C@@H](CC(=O)NCc2ccc(F)cc2)[C@@H](CC)C1 returned Pf Dd2 growth -3%[44.1 µM].
Screening O=C1CCSc2ccc(S(=O)(=O)Nc3cccc(C(F)(F)F)c3)cc2N1 returned Pf Dd2 growth 35%.
CSCC(=O)N[C@H]1CN(Cc2cn(CCO)nc2C)C[C@@H]1C1CC1 was read as Pf Dd2 growth 1%.
Screening COc1ccc(CNC(=O)N2CC3CC(C2)[C@H]2CCCC(=O)N2C3)cc1 (stereo partly drawn) returned Pf Dd2 growth -4%.
Cn1nnnc1SCCNCc1ccc(OCc2ccccc2)cc1 was read as Pf Dd2 growth inactive.
O=C(CCCn1cnnn1)NC1CCCc2c1cnn2-c1ccccn1 (stereo not drawn) was read as Pf Dd2 growth -1%.
For CC(C)CCN1CCC2(C1)C(=NC1CCCC1)NC(=O)N2c1cc(F)cc(F)c1 (stereo not drawn) the results were Pf Dd2 growth 8.9µM*.
Screening CN(C)Cc1cc(CC2(NC3CCC3)COC2)no1 returned Pf Dd2 growth 9%[44.1 µM].
CN(C)C1CCCN(C(=O)c2csc3c2CCCC3)CC1 (stereo not drawn) was read as Pf Dd2 growth -9%.
`O=C(C1CC(=O)N(c2n[nH]c3cc(Br)ccc23)C1)N1CCCC1` (stereo not drawn) gave Pf Dd2 growth -3%.
For COc1ccccc1C(=O)N1CC(Oc2ccc(-c3nc(C)no3)cc2)C1 the results were Pf Dd2 growth inactive[5.79 µM].
Screening CC(=O)c1cccc(NC(=O)Cn2c(N3CCc4ccccc4C3)nc(C)cc2=O)c1 returned Pf Dd2 growth -13%.
`CS(=O)(=O)Nc1ccc(C2(C(=O)NCc3ccc4c(c3)OCO4)CCCCC2)cc1` gave Pf Dd2 growth inactive.
CSc1ccc(C(=O)N2CCN(Cc3ccccc3)CC(O)C2)cc1 (stereo not drawn) was read as Pf Dd2 growth -5%.
O=C1CO[C@H]2CN(Cc3ncc[nH]3)C[C@H]2N1Cc1ccccc1 was read as Pf Dd2 growth inactive.
Screening CCOc1ccc(CN2C(=O)c3ccccc3Sc3ccc(C(=O)O)cc32)cc1 returned Pf Dd2 growth 93%.
Cc1cccc(C)c1NC(=O)c1cccc(CN2CCCC2C)c1 (stereo not drawn) was read as Pf Dd2 growth 10µM*.
Screening Cc1cc(C)n(CCC(=O)N2CCC(N3C[C@H](O)C[C@H]3C(=O)NC3CCCCC3)CC2)n1 returned Pf Dd2 growth -24%.
Screening Cc1cc2cc(C(=O)N3CC[C@@H]4[C@@H](CCC(=O)N4CCN)C3)ccc2o1 returned Pf Dd2 growth -7%.
COc1ccc(-n2ncc(C(C)NC(=O)Cc3ccc4c(c3)OCO4)c2C)cc1 (stereo not drawn) was read as Pf Dd2 growth inactive.
Screening CN1CC(=O)N(c2ccc(Cl)cc2)Cc2c(NCc3ccc(F)cc3)ncnc21 returned Pf Dd2 growth 7.9µM*.
Screening Cc1ccccc1C(=O)N1CCc2c(nc3cc[nH]n3c2=O)C1 returned Pf Dd2 growth -5%.
For CC(=O)Nc1ccc(C2(C(=O)N3CCC(N4CCCCC4)CC3)CCCCC2)cc1 the results were Pf Dd2 growth 13µM*.
Screening O=C(Cn1ncc2c3ccccc3n(Cc3ccc(Cl)cc3)c2c1=O)NCCCc1ccccc1 returned Pf Dd2 growth 34%[0.594 µM].
O=C1C2=C(Nc3ccccc3SC2c2ccc(C(F)(F)F)cc2)c2ccccc21 (stereo not drawn) was read as Pf Dd2 growth 4.5µM*.
N#Cc1cccc(NC(=O)c2ccc3c(c2)N(Cc2cccc(Cl)c2)C(=O)c2ccccc2S3(=O)=O)c1 was read as Pf Dd2 growth 2.2µM*.
`CC1=C(c2ccc(C)c(C)c2)S(=O)(=O)N=C1N1CCC(C(=O)Nc2ccc(Cl)cc2)CC1` gave Pf Dd2 growth inactive.
For Cc1ccc(-n2nc(C)c([C@@H]3C=C[C@@H](NCc4ccc(N(C)C)cc4)C3)c2C)cc1Cl the results were Pf Dd2 growth -42%[44.1 µM].
Screening Cc1cccc(C)c1-c1nc(C(=O)NC(C)C)n2ccccc12 returned Pf Dd2 growth 13µM*.
`Cc1ccc(-c2noc([C@@H]3Cc4nc[nH]c4CN3Cc3cccs3)n2)cc1` gave Pf Dd2 growth -21%[44.1 µM].

High-throughput results from PubChem.
